Screening data (PubChem)
Vc quorum ag: inducers of Vibrio cholerae quorum light production without autoinducers, primary screen, BH1578 luxS cqsA deficient, single point; activation, % at 18.7 µM; AID 588436, 2011; V. cholerae BH1578 lux reporter, luminescence, 6 h; hit rate 0.16% among 350,000; in the data active means activation mostly above about 9.7%, no sharp cut-off; inconclusive means no clear call, values can overlap the other calls; inactive means mostly below about 3.7%
Autofluor counter: counter-screen for toxin protease inhibitors: compound fluorescence. hit rate 3.1% among 360,000. compound autofluorescence counterscreen, microsphere flow cytometry; hits give high values. fluorescence intensity (no concentration beside the values). AID 624483; in the data active means fluorescence intensity above about 16000; inconclusive means no clear call, values can overlap the other calls
BoNT-A LC inh2: BoNT/A light chain protease inhibitors, primary screen, biochemical, flow cytometry, MLPCN library; hit rate 0.17% among 360,000; Botulinum neurotoxin type A light chain protease (Clostridium botulinum A str. ATCC 3502); multiplex microsphere protease substrate cleavage; AID 588499, 2011; inhibition, % at 10 µM
MazF activator: activators of E. coli MazEF toxin-antitoxin RNase, primary screen, biochemical, fluorescence, uHTS. FAM/BHQ RNA-DNA oligo cleavage fluorescence, 5 h. activation, % at 20 µM. hit rate 0.32% among 350,000. AID 504720, 2011; in the data active means activation above about 50%
Target sequence (P0AE70 whole entry, looked up): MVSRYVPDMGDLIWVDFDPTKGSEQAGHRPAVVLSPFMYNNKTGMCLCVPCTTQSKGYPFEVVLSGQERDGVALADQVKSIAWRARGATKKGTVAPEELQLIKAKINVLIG
Anthrax LF inh2: Bacillus anthracis LF protease inhibitors, primary screen, biochemical, multiplex microsphere, MLPCN library; Lethal factor (Bacillus anthracis), P15917; multiplex microsphere protease cleavage assay; inhibition, % at 10 µM; hit rate 0.12% among 360,000; AID 588501, 2011
BoNT-F LC inh: BoNT/F light chain protease inhibitors, primary screen, biochemical, flow cytometry, MLPCN library. hit rate 0.22% among 360,000. inhibition, % at 10 µM. Multiplex microsphere protease cleavage assay. AID 588497, 2011. Botulinum neurotoxin type F light chain protease (Clostridium botulinum); in the data active means inhibition above about 35%, passing the limit was not always enough; inconclusive means no clear call, values can overlap the other calls
Hits are given with their value; - = inactive; ? = inconclusive; . = not tested or not shown. Compounds with a hit are over-represented: about 3.9% of the library has one in this group of screens. Unless noted, no stated cut-off is given here; in the data, active means inhibition above about 30%; inconclusive means no clear call, values can overlap the other calls; inactive means below that.

SMILES	Vc quorum ag	Autofluor counter	BoNT-A LC inh2	MazF activator	Anthrax LF inh2	BoNT-F LC inh
O=C(NCc1ccccc1Cl)C1CCN(S(=O)(=O)N2CCCCCC2)CC1	-	17397	-	-	-	-
COc1ccc(OC)c(NC(=O)Nc2nnc([C@H]3C[C@H](O)[C@@H](CO)O3)s2)c1	-	-	-	.	-	-
CCOC(=O)c1c(C)[nH]c(C(=O)COC(=O)C2CC2)c1C	-	?	?	-	?	?
CCCCNS(=O)(=O)c1ccc(NC(=O)c2c(-c3ccccc3Cl)noc2C)cc1	-	19198	-	-	-	-
Cc1cc(C)c2nc(SCC(=O)Nc3cc(C)on3)c(C#N)cc2c1	-	-	-	58.9	-	-
Oc1cccc(C(O)CNCc2ccc(OCc3ccc(Cl)cc3Cl)cc2)c1 (stereo not given)	-	-	-	-	-	-
CCOC(=O)N1CC=C2C(C#N)=C(N)C(C#N)(C#N)[C@H](c3ccc(OCC)c(OCC)c3)[C@H]2C1	-	20898	-	-	-	-
COc1ccc2occ(C(=O)c3coc4ccc(O)c(CN(C)C)c34)c2c1	-	23271	-	-	-	-
Cc1ccc2cccc(NC(=S)NC(=O)c3ccccc3)c2n1	-	-	-	-	-	-
CN1CCCC(OC(=O)c2ccc(C#N)cc2)C1 (stereo not given)	-	-	-	-	-	-
CCOC(=O)Nc1ccc2nc(-c3cscn3)[nH]c2c1	-	-	-	-	-	-
CCCC(Oc1ccc(Br)cc1)c1nc2c3cc(OC)c(OC)cc3nc(=S)n2[nH]1 (stereo not given)	-	-	-	-	-	-
Cc1c(N=Cc2c(O)n(C)c(=O)c3ccccc23)c(=O)n(-c2ccccc2)n1C	-	-	-	299.7	-	-
COc1ccccc1C(=O)Nc1ccc2c(c1)OCO2	-	23284	-	-	-	-
COC(=O)c1ccccc1NC(=O)C1CC(=O)N(c2ccccc2)C1 (stereo not given)	-	22918	-	-	-	-
Cc1cc(/C=C2/C(=O)N(C)C(=S)N2C)ccc1N1CCCC1	-	-	36.0	-	-	-
C=CCN1C(=O)/C(=C2/Sc3ccc(OC)cc3N2CC)SC1=S	-	-	-	752	-	?
CCOc1ccc(C(=O)N2CCN(S(=O)(=O)c3cccs3)CC2)c(OCC)c1	-	-	-	-	-	-
Cc1nc(N)c(C#N)c(-c2cccnc2)c1-c1ccccc1	-	-	-	-	-	-
CCSc1nc(O)c(CC)c(=O)n1C(C)CC (stereo not given)	-	22314	-	-	-	-
COC(=O)[C@]12CCCCC=C1N(CCC1=CCCCC1)C(=O)[C@H](CC(=O)NCCCCc1ccccc1)C2	.	-	-	.	-	-
COC(=O)Cn1cc(C=C2C(=O)NC(=O)NC2=O)c2ccccc21	-	-	-	-	-	42
COc1ccc(CC(=O)N2CCN(C)CC2)cc1	-	16186	-	-	-	-
O=C(Nc1ccc(N2CCN(C(=O)c3ccc(Cl)cc3)CC2)cc1)c1cc2ccccc2o1	-	21324	-	-	-	-
CCC1(C)Cc2ccccc2-c2nc3n(c(=O)c21)CCCCC3 (stereo not given)	-	21213	-	-	-	-
SMILES	Vc quorum ag	Autofluor counter	BoNT-A LC inh2	MazF activator	Anthrax LF inh2	BoNT-F LC inh
c1csc(-c2ccc3nncn3c2)c1	-	-	-	.	-	-
O=C(CCN1C(=O)/C(=C\c2ccccc2)SC1=S)NNC(=O)c1ccncc1	-	-	-	-	?	-
O=C(Nc1nnc(-c2ccc(F)cc2)o1)c1ccc(S(=O)(=O)N2CCOCC2)cc1	25	-	-	-	-	-
COC(=O)C(Cc1ccc(O)cc1)NC(=O)C(CC(=O)OC(C)(C)C)NC(=O)OC(C)(C)C (stereo not given)	-	-	-	-	-	-
C=CCn1cnc2c(c1=O)c1nc3ccccc3nc1n2/N=C/c1ccccn1	-	20073	-	-	-	-
Cc1c(NC(=O)C(=O)/C=C(/O)c2ccccc2)c(=O)n(-c2ccccc2)n1C	-	-	-	-	-	-
COC(=O)Nc1ccc2c(c1)N(C(=O)CCN1CCN3CCCC3C1)c1ccccc1CC2 (stereo not given)	-	-	-	-	-	?
CCCCN(C)CCC(=O)Nc1ccc2c(c1)CCC2	-	-	-	-	-	-
CSc1ccc(N2CCN(CCCNC(=O)Nc3ccccc3F)CC2)cc1	-	24815	-	-	-	-
O=C(N/C(=C/c1ccc(F)cc1)C(=O)N1CCOCC1)c1ccccc1	-	30895	?	-	?	?
COc1cc(NC(=O)CSc2nc3ccccc3c(=O)n2C)ccc1NC(=O)c1ccco1	-	17911	-	-	-	-
O=C(COC(=O)c1ccccc1NS(=O)(=O)c1cccs1)NCC12CC3CC(CC(C3)C1)C2	-	-	-	-	-	-
Nc1nnc(CCCCCc2nnc(N)s2)s1	-	-	-	-	-	-
N#C/C(=C\c1cc2c(cc1Br)OCO2)C(=O)NCC1CCCO1 (stereo not given)	-	?	?	-	-	?
COC(=O)c1c(NC(=O)c2ccccc2)sc2c1CC(C)(C)OC2	-	16350	?	-	-	-
C[C@@H]1CN(Cc2cn(C)nc2-c2cccc(Cl)c2)C[C@H](C)O1	-	-	-	-	-	-
COc1ccccc1C(=O)N/C(=C\c1cn(S(=O)(=O)N(C)C)c2ccccc12)C(=O)N1CCN(C)CC1	-	-	-	-	-	-
CCOC(=O)c1ccccc1NC(=O)Cc1ccccc1OC	-	20686	-	-	-	-
CCOC(=O)/C(=C/C=C1\Sc2cc(OCC)c(OCC)cc2N1CC)C(C)=O	-	23889	-	-	-	44
COc1ccccc1C(=O)Nn1c(C2CCC2)nc2ccccc2c1=O	-	23194	?	-	-	-
CSc1n[nH]c(-c2sccc2OCc2ccc(C)cc2)n1	-	-	-	-	-	-
Cc1cc(=O)oc(C)c1C(=O)NCCN1CCOCC1	-	22773	?	-	-	-
Cc1nc(CSc2ccccc2)cc(=O)[nH]1	-	-	-	-	-	-
COc1ccc(CCNC(=O)c2cc(C(C)C)on2)cc1OC	-	-	-	-	-	-
COCCn1c(N)c(N(Cc2ccccc2)C(=O)C2=COCCO2)c(=O)[nH]c1=O	-	-	-	-	?	-
Cc1ccc(-c2nc(S(=O)(=O)c3ccc(C)cc3)c(SCC(N)=O)o2)cc1	-	16360	-	-	-	-
CCSc1nc2c(c(=O)[nH]c(=O)n2C)n1CC(O)COc1ccccc1C (stereo not given)	-	20886	-	-	-	-
Cc1ccccc1-c1ccc(=O)n(CC(=O)Nc2ccc(N3CCOCC3)cc2)n1	-	20524	?	-	-	-
